Source: PubChem BioAssay AID1259372 (The Scripps Research Institute Molecular Screening Center, 2018)
Out of some 4,700 compounds screened, about 760 (16%) were called active. Not all results are given here. Unmarked numbers belong to inactive results.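 How the source made its calls: active means inhibition above a cutoff derived from the DMSO control wells (cut at about 28% in these data); inactive means the rest.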

The compounds below were run against Microphthalmia-associated transcription factor (Homo sapiens) (UniProt O75030) (assay: MITF inhibitors, retest of hits, confirmation, biochemical, AlphaScreen, triplicate (AID 1259372)). Conditions: AlphaScreen MITF homodimerization, biotin/His-MITF beads; at 2.6 µM; hits give high values.
Microphthalmia-associated transcription factor (Homo sapiens), sequence (O75030 whole entry, looked up): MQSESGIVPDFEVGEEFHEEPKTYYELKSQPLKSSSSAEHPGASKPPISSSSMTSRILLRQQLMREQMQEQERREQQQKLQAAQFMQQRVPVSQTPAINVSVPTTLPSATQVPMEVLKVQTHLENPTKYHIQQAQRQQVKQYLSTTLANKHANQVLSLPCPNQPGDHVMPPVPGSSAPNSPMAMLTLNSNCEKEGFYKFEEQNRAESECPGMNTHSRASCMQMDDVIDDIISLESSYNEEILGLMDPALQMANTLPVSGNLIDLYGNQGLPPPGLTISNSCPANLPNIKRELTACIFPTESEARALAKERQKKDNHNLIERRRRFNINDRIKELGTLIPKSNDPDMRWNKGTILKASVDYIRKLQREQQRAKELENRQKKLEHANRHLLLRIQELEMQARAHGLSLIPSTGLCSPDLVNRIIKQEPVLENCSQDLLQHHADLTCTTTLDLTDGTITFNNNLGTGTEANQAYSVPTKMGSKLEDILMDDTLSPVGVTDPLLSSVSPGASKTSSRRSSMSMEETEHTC

SMILES | inhibition
COc1cc(NC(=O)CCc2nc(C3=CCN(C)CC3)no2)cc(OC)c1OC | 66.9% (active)
CSc1ccccc1NC(=O)CN(C)CC(=O)Nc1ccc(C#N)c(Cl)c1 | 4.26%
CCC(C)N1CCN(Cc2ccc(SC)cc2)CC1 (stereo not given) | 3.6%
CN1CCC(N(C)c2ncnc3scc(-c4ccc(Cl)cc4)c23)CC1 | -5.93%
CCC(C)N1CCN(Cc2cccc(OC)c2)CC1 (stereo not given) | 13.4%
CCOC(=O)C1C2NC(=S)N(CC)C1(C)Oc1ccc(Cl)cc12 (stereo not given) | 33.4% (active)
Fc1ccccc1CN1CCN(Cc2ccccc2F)CC1 | 4.39%
COc1ccc(CN2CCN(Cc3ccccc3)CC2)cc1C | -1.48%
CCOC(=O)C1C2NC(=S)N(c3ccc(F)cc3)C1(C)Oc1c(OCC)cccc12 (stereo not given) | 24.2%
CCC(CC)N1CCN(Cc2ccc(F)cc2)CC1 | 3.06%
